Data published in PubChem BioAssay AID652104 (National Center for Advancing Translational Sciences (NCATS), 2013).
Out of some 410,000 compounds screened, about 7,200 (1.8%) were called active. A call without a number means that no potency is given here. Inconclusive results (about 7%) are left out. Calls come from the whole dose curve; as a rule, active = well fitted activation curve with a large enough effect; inconclusive = small, poorly fitted or top-dose-only effect, or another doubt; inactive = no such curve, though single readings can be large or run the other way. The full list was thinned out, with actives kept by preference.

experiment: qHTS of TDP-43 Inhibitors; details: TDP-43 expressing yeast growth rescue, BacTiter-Glo, 24 h; series mostly up to 46.1 µM; note: nearly all actives have a fitted effect of over 50% in size
In short: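 Growth rescue of TDP-43-toxic yeast measured as ATP luminescence (BacTiter-Glo). Cells grown to mid-log in raffinose, induced in galactose at OD600=0.02, exposed to compound 24 hr at 30 deg C.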
Potency is the fitted concentration of half-maximal effect.

SMILES	Potency	growth rescue (activation)
O=C(Cc1ccc([N+](=O)[O-])cc1)NCCS(=O)(=O)N1CCN(c2ccccc2)CC1	inactive	
CCCCCC(=O)Nc1ccc(-c2cn3cccnc3n2)cc1	inactive	
COc1ccc(NC(C)=O)cc1NC(=O)CN1CCN(c2ccc(F)cc2)CC1	inactive	
CC(C)(C)NC(=O)NC(=O)COC(=O)Cc1ccc(Cl)cc1Cl	35.5 µM (active)	
CCN(CCCNC(=O)c1cc2c(=O)n(CC)c3ccccc3c2s1)Cc1ccccc1	inactive	
CCCNC(=O)C1(C)CCN1C(=O)C1(c2ccccc2)CC1 (configuration not stated)	inactive	
COc1cc(OC)cc(C(=O)NNC(=O)CNC(=O)c2ccc(Br)o2)c1	inactive	
Cc1nc2sc(C(=O)c3ccccc3)c(N)c2c2c1CCCC2	22.4 µM (active)	
COc1ccc(S(=O)(=O)Nc2ccc(O)c(Sc3nc4ccccc4s3)c2)cc1	31.6 µM (active)	
CN(Cc1ccccc1)c1ccc(-c2nc(-c3ccccc3)no2)cc1[N+](=O)[O-]	inactive	
COc1ccc(C(=O)c2oc3ccccc3c2NC(=O)COc2cccc(C)c2)cc1		9.29% [at 9.22 µM] (inactive)
O=C(NCCc1ccccc1)C(=O)NCC(c1ccco1)S(=O)(=O)c1ccccc1 (configuration not stated)	inactive	
CCOc1ccc(Nc2nc3c(S(=O)(=O)c4cccc(Cl)c4)nnn3c3ccsc23)cc1	inactive	
Cc1ccccc1NC(=O)Cn1c(=O)n(CCCCC(=O)NCc2ccccc2Cl)c(=O)c2ccccc21	inactive	
CC1COc2ccccc2N1S(=O)(=O)c1ccccc1 (configuration not stated)	inactive	
Cc1ccc(NC(=O)C2CC(c3ccc(F)cc3)=NO2)cc1 (configuration not stated)	inactive	
O=C(CSc1nc2nccnc2c(=O)n1CCc1c[nH]c2ccccc12)Nc1ccccc1F	inactive	
CCCOc1ccccc1C1CC(=O)Nc2cc3c(cc21)OCO3 (configuration not stated)	20 µM (active)	
N#Cc1ccccc1Cn1cnc2nc3c(cc2c1=O)CCCC3	inactive	
Cc1[nH]nc(-c2ccc(OCc3cnn(-c4ccccc4)c3)cc2O)c1Oc1ccc(Cl)cc1	inactive	
O=C(CSc1n[nH]c(-c2ccccc2)n1)N1CCCCC1	inactive	

SMILES	Potency	growth rescue (activation)
COc1ccc(-c2nc3cc(C)ccn3c2NC2CCCCC2)cc1SC1CCCCC1	inactive	
O=C(NC1(C(F)(F)F)NC(=O)N(Cc2cccnc2)C1=O)c1ccccc1Cl (configuration not stated)	inactive	
CCCCC(=O)OC1=CN(Cc2ccccc2)S(=O)(=O)c2ccccc21	inactive	
O=C(NC1Cc2ccccc2C1)c1cc(COc2cccc(C(F)(F)F)c2)on1	inactive	
C=C1C(=O)OC2C1CCC(C)=CCCC1(C)OC21 (configuration not stated)	14.1 µM (active)	
COc1ccc(OC)c(C(=O)c2ccc(Cl)cc2)c1	12.6 µM (active)	
COc1ccc(-n2nnnc2CNC(=O)c2ccc3ccccc3c2)cc1	20 µM (active)	
CCCCN(CC)CCCNC(=O)c1nn(C)c2c1CS(=O)(=O)c1ccccc1-2	inactive	
CCc1ccc2oc(-c3ccc(C)c(NC(=O)/C=C/c4ccco4)c3)nc2c1	inactive	
CCc1ccc(NC(=O)C2CCCN2S(=O)(=O)c2ccc3nc(-c4ccccc4)[nH]c3c2)cc1 (configuration not stated)	inactive	
Cc1ccccc1CNC(=O)CCCn1nc(C)c2sc3ccccc3c2c1=O	inactive	
COc1ccc(C)cc1-n1c(-c2ccc(C)cc2)cc2c1CC(C)(C)CC2=O	inactive	
CCCCn1c(CNC(=O)C23CC4CC(CC(C4)C2)C3)nnc1SCC(=O)Nc1ccc(C)cc1	inactive	
Cc1n[nH]c(C)c1S(=O)(=O)N1CCCC(C(=O)NCC2COc3ccccc3O2)C1 (configuration not stated)	inactive	
COc1ccccc1CNC(=O)C(Cc1ccccc1)NS(=O)(=O)c1ccc2c(c1)oc(=O)n2C (configuration not stated)	inactive	
COc1ccc(C(=O)NCC(c2ccc(N(C)C)cc2)N2CCc3ccccc32)c(OC)c1 (configuration not stated)	inactive	
c1ccc(Cc2c(-c3ccco3)nc3c4ccccc4ccn23)cc1	35.5 µM (active)	
O=C(Nc1ccccc1Br)c1cc(CN2CCCC2)on1	inactive	
O=C(Nc1ccccc1N1CCCC1)c1ccc(F)c(S(=O)(=O)N2CCOCC2)c1	inactive	
COC(=O)c1ccc(NC(=O)C23CC4CC(C2)CC(n2cnc(Cl)n2)(C4)C3)cc1	25.1 µM (active)	
CCCN(CCC)c1ccc(C(O)c2nnc(-c3ccccc3)o2)cc1 (configuration not stated)	inactive	

SMILES	Potency	growth rescue (activation)
Cc1ccc(CSc2nc3cccnc3n2Cc2ccc(C(=O)NC3CC3)cc2)cc1	inactive	
Cc1ccc(Cn2c(C)c(C(=O)NCc3ccccc3C(F)(F)F)sc2=O)cc1	15.8 µM (active)	
COc1ccc([C@H]2CC(=O)C=C(/C=C/c3ccc(Cl)cc3)C2)cc1	inactive	
COc1ccccc1N1CCN(c2ccc([N+](=O)[O-])nc2)CC1	inactive	
COC(=O)[C@]1(S(=O)(=O)c2ccccc2)C[C@@H]2ON=C(c3ccc(OC)cc3)[C@@H]2C1	17.8 µM (active)	
COc1ccc(CN2CC(C(=O)NC3CCCCC3)CC2=O)cc1 (configuration not stated)	inactive	
COc1ccc(N2CCN(c3cc(C)nc4nncn34)CC2)cc1	inactive	
CCN1CCN(c2ncc3c(n2)CC(c2ccccc2O)CC3=O)CC1 (configuration not stated)	inactive	
O=C(c1cccc2ccccc12)N1CCN(c2ccccc2F)CC1	12.6 µM (active)	
CCCn1c(C2CCCN2c2nc(-c3ccc(OC)cc3)cs2)nc2ccccc21 (configuration not stated)	inactive	
CC1CCCCN1CC(=O)N1CCCc2c1c(=O)oc1ccc(OCc3ccccc3)cc21 (configuration not stated)	inactive	
Cc1cccc(N2CCN(c3c(CN4CCCC4)c(=O)oc4ccccc34)CC2)c1C	inactive	
Cc1ccc(OCC(=O)Nc2ccc(Cl)c(-c3nc4ccccc4[nH]3)c2)cc1C	22.4 µM (active)	
COc1ccc(NS(=O)(=O)c2cc3c4c(c2)CC(=O)N4CCC3)cc1Cl	inactive	
O=C(Cc1ccc(Cl)cc1)Nc1ccc2nn(-c3ccc(Cl)cc3)nc2c1	inactive	
CC(C)(C)c1ccc(S(=O)(=O)N2CCN(C(=O)c3cc(-c4ccc(Br)cc4)n[nH]3)CC2)cc1	inactive	
Cc1ccc(CN2CCC(CNC(=O)c3cnn(-c4ccccc4Cl)c3C3CCN(C(=O)OC(C)(C)C)CC3)CC2)cc1	inactive	
O=C(COC(=O)/C=C/c1ccc2c(c1)OCO2)NC1CCS(=O)(=O)C1 (configuration not stated)	inactive	
Cc1ccc(N(CC(=O)NCc2ccc(Cl)cc2)S(=O)(=O)N(C)C)cc1	inactive	
CC1Cc2ccccc2N1C(=O)CSc1nnc(C2CC2)n1C (configuration not stated)		1.9% [at 9.22 µM] (inactive)
